Assay results as given in PubChem BioAssay AID1159580 (chemical genetic matrix, 2015).
Values joined by “and” are separate entries in the source; they are usually repeats but may differ in a detail not shown here. Equal entries are not always repeated. Among all 5,500 compounds or so, about 2,000 (36%) were called active. Another 18% or so got no clear call; they are omitted. No stated cut-off is given here; in the data, active means normalized growth mostly below about 0.91 (no sharp cut-off); inconclusive means no clear call, values can overlap the other calls; inactive means mostly above about 0.92. Some of the results follow.

Experiment: chemical genetic growth profiling, strain panel (AID 1159580);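 further: tested at 20 µM; growth read once vehicle control cultures reached saturation at 30 °C; 1 = growth at the plate median or of vehicle wells; lower values mean less growth of the strain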
Details: S. cerevisiae deletion strains, growth OD

Measured: normalized growth

NS(=O)(=O)c1cc2c(cc1C(F)(F)F)NCNS2(=O)=O
inactive: locus YAL013W, strain DEP1, active compounds read low 1.03 | locus YAL021C, strain ccr4, active compounds read low 0.995 | locus YAL026C, strain drs2, active compounds read low 1 | locus YAL030W, strain snc1, active compounds read low 0.995 | locus YBL061C, strain skt5, active compounds read low 0.996 | locus YBR009C, strain hhf1, active compounds read low 0.985 | locus YBR021W, strain FUR4, active compounds read low 1 | locus YBR023C, strain chs3, active compounds read low 0.989 | locus YBR171W, strain sec66, active compounds read low 1.01 | locus YBR229C, strain ROT2, active compounds read low 1.02 | locus YBR231C, strain swc5, active compounds read low 0.975 | locus YBR279W, strain paf1, active compounds read low 0.992 | locus YCL011C, strain gbp2, active compounds read low 0.991 | locus YCL016C, strain dcc1, active compounds read low 0.969 | locus YCL029C, strain bik1, active compounds read low 0.997 | locus YCL061C, strain MRC1, active compounds read low 0.997 | locus YCL069W, strain vba3, active compounds read low 1 | locus YCR088W, strain abp1, active compounds read low 0.999 | locus YDL005C, strain med2, active compounds read low 0.99 | locus YDL035C, strain GPR1, active compounds read low 1.03 | locus YDL040C, strain nat1, active compounds read low 0.996 | locus YDL074C, strain BRE1, active compounds read low 1.01 | locus YDL101C, strain DUN1, active compounds read low 1.02 | locus YDL185W, strain tfp1, active compounds read low 0.997 | locus YDL192W, strain arf1, active compounds read low 0.993 | locus YDR001C, strain nth1, active compounds read low 1 | locus YDR069C, strain doa4, active compounds read low 1.01 | locus YDR101C, strain arx1, active compounds read low 1 | locus YDR137W, strain rgp1, active compounds read low 1.01 | locus YDR159W, strain sac3, active compounds read low 0.966 | locus YDR162C, strain NBP2, active compounds read low 1.02 | locus YDR195W, strain ref2 0.994 | locus YDR297W, strain sur2, active compounds read low 1.01 | locus YDR318W, strain mcm21, active compounds read low 0.986 | locus YDR334W, strain swr1, active compounds read low 1.01 | locus YDR335W, strain msn5, active compounds read low 0.999 | locus YDR388W, active compounds read low 0.998 | locus YDR392W, strain spt3, active compounds read low 0.939 | locus YDR502C, strain sam2, active compounds read low 0.988 | locus YEL003W, strain gim4, active compounds read low 1 | locus YEL037C, strain rad23, active compounds read low 1.02 | locus YEL061C, strain CIN8 (second series), active compounds read low 1.01 | locus YEL061C, strain CIN8, active compounds read low 1.02 | locus YER015W, strain faa2, active compounds read low 0.97 | locus YER016W, strain bim1, active compounds read low 1 | locus YER110C, active compounds read low 0.99 | locus YER111C, strain swi4, active compounds read low 1 | locus YER155C, strain BEM2 (second series), active compounds read low 0.98 | locus YER155C, strain BEM2, active compounds read low 1 | locus YER167W, strain BCK2, active compounds read low 1.01 | locus YFR010W, strain ubp6, active compounds read low 1 | locus YGL078C, strain dbp3, active compounds read low 0.983 | locus YGL086W, strain mad1, active compounds read low 0.99 | locus YGL167C, strain pmr1, active compounds read low 0.998 | locus YGL173C, strain kem1, active compounds read low 0.998 | locus YGL227W, strain vid30, active compounds read low 1 | locus YGL240W, strain doc1, active compounds read low 0.965 | locus YGL248W, strain PDE1, active compounds read low 1.02 | locus YGL253W, strain hxk2, active compounds read low 1.01 | locus YGR135W, strain pre9, active compounds read low 0.974 | locus YGR252W, strain gcn5, active compounds read low 0.922 | locus YHR013C, strain ard1, active compounds read low 0.989 | locus YHR027C, strain rpn1, active compounds read low 1.01 | locus YHR030C, strain SLT2, active compounds read low 1.01 and 0.988 | locus YHR079C, strain IRE1 (second series), active compounds read low 0.998 | locus YHR079C, strain IRE1, active compounds read low 0.984 | locus YHR094C, strain hxt1, active compounds read low 0.993 | locus YHR129C, strain ARP1, active compounds read low 1.02 | locus YHR142W, strain chs7, active compounds read low 1.01 | locus YHR200W, strain rpn10, active compounds read low 0.988 | locus YIL066C, strain RNR3, active compounds read low 1.03 | locus YIL073C, strain SPO22, active compounds read low 1.01 | locus YIL125W, strain kgd1, active compounds read low 0.992 | locus YIR030C, strain dcg1, active compounds read low 0.994 | locus YJL092W, strain hpr5, active compounds read low 1 | locus YJL095W, strain BCK1 (second series), active compounds read low 0.997 | locus YJL095W, strain BCK1, active compounds read low 1.03 and 0.978 | locus YJL115W, strain asf1, active compounds read low 1.01 | locus YJL129C, strain trk1, active compounds read low 1.01 | locus YJL134W, strain LCB3, active compounds read low 1.02 | locus YJL154C, strain vps35, active compounds read low 0.993 | locus YJL164C, strain tpk1, active compounds read low 0.992 | locus YJL166W, strain qcr8, active compounds read low 0.993 | locus YJL168C, strain set2, active compounds read low 0.987 | locus YJL187C, strain SWE1 (second series), active compounds read low 1.02 | locus YJL187C, strain SWE1, active compounds read low 0.994 | locus YJR043C, strain POL32, active compounds read low 1.02 | locus YJR066W, strain TOR1, active compounds read low 0.928 | locus YKL009W, strain mrt4, active compounds read low 1 | locus YKL068W, active compounds read low 1 | locus YKL085W, strain MDH1 (second series), active compounds read low 0.999 | locus YKL085W, strain MDH1, active compounds read low 0.999 | locus YKL160W, strain elf1, active compounds read low 0.986 | locus YKL190W, strain CNB1, active compounds read low 1.02 | locus YKR001C, strain vps1, active compounds read low 1.01 | locus YKR026C, strain gcn3, active compounds read low 0.993 | locus YKR091W, strain srl3, active compounds read low 0.993 | locus YLL001W, strain dnm1, active compounds read low 0.98 | locus YLL026W, active compounds read low 0.994 | locus YLL041C, strain sdh2, active compounds read low 0.997 | locus YLR027C, strain aat2, active compounds read low 1.01 | locus YLR039C, strain RIC1, active compounds read low 1.07 | locus YLR058C, strain SHM2, active compounds read low 1.02 | locus YLR102C, strain apc9, active compounds read low 0.985 | locus YLR113W, strain HOG1, active compounds read low 0.991 | locus YLR221C, strain rsa3, active compounds read low 0.974 | locus YLR258W, strain gsy2, active compounds read low 0.992 | locus YLR262C, strain YPT6 (second series), active compounds read low 1 | locus YLR262C, strain YPT6, active compounds read low 1.03 | locus YLR268W, strain sec22, active compounds read low 0.988 | locus YLR320W, strain mms22, active compounds read low 0.988 | locus YLR330W, strain CHS5, active compounds read low 1.02 | locus YLR342W, strain FKS1 (second series), active compounds read low 1.01 | locus YLR342W, strain FKS1, active compounds read low 1 | locus YLR357W, strain rsc2, active compounds read low 0.971 | locus YLR370C, strain arc18, active compounds read low 0.999 | locus YLR371W, strain rom2, active compounds read low 0.979 | locus YLR384C, strain iki3, active compounds read low 0.988 | locus YLR418C, strain cdc73, active compounds read low 0.967 | locus YML016C, strain PPZ1, active compounds read low 1.02 | locus YML032C, strain rad52, active compounds read low 0.985 | locus YML120C, strain ndi1, active compounds read low 0.983 | locus YML124C, strain tub3, active compounds read low 0.988 | locus YMR058W, strain fet3, active compounds read low 1.01 | locus YMR078C, strain ctf18, active compounds read low 0.997 | locus YMR125W, strain sto1, active compounds read low 0.982 | locus YMR129W, active compounds read low 0.999 | locus YMR205C, strain PFK2, active compounds read low 0.982 | locus YMR223W, strain ubp8, active compounds read low 0.986 | locus YMR231W, strain pep5, active compounds read low 0.998 | locus YMR307W, strain GAS1, active compounds read low 1.01 | locus YNL067W, strain RPL9B, active compounds read low 1.02 | locus YNL071W, strain lat1, active compounds read low 1 | locus YNL153C, strain GIM3, active compounds read low 1.01 | locus YNL183C, strain NPR1, active compounds read low 0.96 | locus YNL209W, strain ssb2, active compounds read low 0.986 | locus YNL233W, strain BNI4, active compounds read low 1.02 | locus YNL248C, strain rpa49, active compounds read low 1 | locus YNL250W, strain rad50, active compounds read low 0.996 | locus YNL271C, strain bni1, active compounds read low 0.999 | locus YNL298W, strain CLA4, active compounds read low 0.983 | locus YNL307C, strain MCK1, active compounds read low 0.988 | locus YNL322C, strain KRE1 (second series), active compounds read low 0.99 | locus YNR049C, strain mso1, active compounds read low 0.996 | locus YNR052C, strain pop2, active compounds read low 0.991 | locus YOL012C, strain htz1 0.725 | locus YOL147C, strain pex11, active compounds read low 0.991 | locus YOR001W, strain rrp6, active compounds read low 1.01 | locus YOR061W, strain CKA2, active compounds read low 1.03 | locus YOR069W, strain VPS5, active compounds read low 1.02 | locus YOR070C, strain gyp1, active compounds read low 0.992 | locus YOR080W, strain dia2, active compounds read low 0.99 | locus YOR083W, strain WHI5, active compounds read low 1.04 | locus YOR106W, strain vam3, active compounds read low 0.974 | locus YOR136W, strain idh2, active compounds read low 0.991 | locus YOR144C, strain elg1, active compounds read low 0.991 | locus YOR184W, strain ser1, active compounds read low 0.982 | locus YOR231W, strain MKK1, active compounds read low 0.991 | locus YOR265W, strain rbl2, active compounds read low 0.993 | locus YOR270C, strain vph1, active compounds read low 1.03 | locus YOR290C, strain snf2, active compounds read low 0.935 | locus YOR316C, strain cot1, active compounds read low 0.997 | locus YPL051W, strain arl3, active compounds read low 0.98 | locus YPL055C, strain LGE1, active compounds read low 1.02 | locus YPL078C, strain atp4, active compounds read low 1 | locus YPL106C, strain sse1, active compounds read low 0.966 | locus YPL240C, strain hsp82, active compounds read low 0.994 | locus YPL241C, strain CIN2, active compounds read low 1.02 | locus YPL256C, strain CLN2, active compounds read low 0.976 | locus YPR119W, strain clb2, active compounds read low 0.994 | locus YPR141C, strain kar3, active compounds read low 0.988 | locus YPR163C, strain tif3, active compounds read low 0.995 | locus YPR167C, strain met16, active compounds read low 0.987 | strain wtn01, active compounds read low 0.977
